The record followed here is PubChem BioAssay (NCATS).

Records with an inconclusive call do not appear. The source made the active and inactive calls. Calls come from the whole dose curve; as a rule, active = well fitted cell-killing curve with a large enough effect; inconclusive = small, poorly fitted or top-dose-only effect, or effect the other way; inactive = flat fitted curve, though single readings scatter.
% is set by controls: 0 for no effect and ±100 for the full control effect.

The first experiment deals with CAOV3. Description: Primary qHTS to identify gynecologic anti-cancer compounds using libraries of approved drugs and bioactive compounds (AID 1345084). Note: nearly all actives have a fitted effect of over 55% in size. Conditions: Gynecologic cancer cell panel viability, ATPlite luminescence, 48 h; series mostly up to 57.5 µM; activity change, negative = cytotoxicity: at the top concentration. The gist of the method:
(§1)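 In this quantitative HTS, cell killing is estimated from loss of ATP-dependent luciferase light. Cells see five compound concentrations over a 48 h exposure.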
A general note: Quantitative high-throughput screening tests each substance at several concentrations.
Take `COc1ccc(C2C(=O)c3ccccc3C2=O)cc1`: the “activity change, negative = cytotoxicity” value is 13.4% (inactive).

As to `Cc1c(N(C)CS(=O)(=O)O)c(=O)n(-c2ccccc2)n1C`, the “activity change, negative = cytotoxicity” value was 23.1% (inactive). With `OC[C@H]1O[C@H](O[C@]2(CCl)O[C@H](CCl)[C@@H](O)[C@@H]2O)[C@H](O)[C@@H](O)[C@H]1Cl`, the Potency entry is “inactive”.

For `Cc1cc(O)c(C(C)C)cc1Cl`, the “activity change, negative = cytotoxicity” value is -2.55% (inactive).

For the compound `O=C1c2ccccc2C(=O)C1c1ccccc1`, the “activity change, negative = cytotoxicity” value was 15.2% (inactive). Take `Cc1ncc(CSSCc2cnc(C)c(O)c2CO)c(CO)c1O`: the “activity change, negative = cytotoxicity” value was 10.6% (inactive). The same measure, in the same setting: the value for `NC[C@H]1O[C@H](O[C@H]2[C@H](O)[C@@H](O[C@H]3O[C@H](CO)[C@@H](O)[C@H](N)[C@H]3O)[C@H](N)C[C@@H]2N)[C@H](N)[C@@H](O)[C@@H]1O` was 2.04% [at 25.3 µM] (inactive). In the case of `CC(=O)O[C@]1(C(C)=O)CC[C@H]2[C@@H]3C[C@H](C)C4=CC(=O)CC[C@]4(C)[C@H]3CC[C@@]21C`, the Potency result is “inactive”. Turning to `CC(=O)OCC(=O)[C@@]1(O)[C@H](C)C[C@H]2[C@@H]3CCC4=CC(=O)C=C[C@]4(C)[C@@]3(F)[C@@H](O)C[C@@]21C`, the Potency result is “inactive”. On the same count and under the same terms, to `CN1[C@@H]2CC[C@H]1CC(OC(=O)c1c[nH]c3ccccc13)C2` (some centres not stated) belongs “inactive”. As for `Cc1c(C(C)C)c(=O)n(-c2ccccc2)n1C`, the “activity change, negative = cytotoxicity” value is 1.58% (inactive). On to `O=c1[nH]c(=O)n([C@H]2CCCO2)cc1F`, for which the Potency result is “inactive”. Still for that read-out and setting: the value for `COC(=O)CCc1ccc(OCC(O)CNC(C)C)cc1` (configuration not stated) was “inactive”; that for `Cc1cc2c(cc1CC(=O)c1sccc1S(=O)(=O)Nc1onc(C)c1Cl)OCO2` was “inactive”; that for `CCCCS(=O)(=O)N[C@@H](Cc1ccc(OCCCCC2CCNCC2)cc1)C(=O)O` was “inactive”. `Cc1onc(-c2c(Cl)cccc2Cl)c1C(=O)N[C@@H]1C(=O)N2[C@@H]1SC(C)(C)[C@@H]2C(=O)O`: the Potency result is “inactive”. The same measure, in the same setting: to `CN1CCN(C(c2ccccc2)c2ccccc2)CC1` belongs “inactive”. For `NC(CS)C(=O)O` (configuration not stated), the “activity change, negative = cytotoxicity” value was 5.52% (inactive).

As to `CN(C)CCOc1ccccc1Cc1ccccc1`, the “activity change, negative = cytotoxicity” value was 5.39% (inactive).

In the case of `CCOC(=O)OC(C)OC1=C(C(=O)Nc2ccccn2)N(C)S(=O)(=O)c2ccccc21` (configuration not stated), the “activity change, negative = cytotoxicity” value is -8.96% (inactive).

Regarding `C[C@H](O)C(=O)Nc1c(I)c(C(=O)NC(CO)CO)c(I)c(C(=O)NC(CO)CO)c1I`, the “activity change, negative = cytotoxicity” value was 4.03% (inactive). Still for that read-out and setting: the value for `CC(C)COC(=O)c1ccc(N)cc1` was 24.1% (inactive). `Cc1ccc(C(=O)C(C)CN2CCCCC2)cc1` (configuration not stated): the Potency result is “inactive”. As to `CC1(C)O[C@@H]2[C@@H](CO[C@@]3(COS(N)(=O)=O)OC(C)(C)O[C@@H]23)O1`, the “activity change, negative = cytotoxicity” value is 5.15% (inactive). The same measure, in the same setting: the value for `CCN(CCCCOC(=O)c1ccc(OC)c(OC)c1)C(C)Cc1ccc(OC)cc1` (configuration not stated) was -18.1% (inactive); that for `CN=C(NC#N)Nc1ccc(C2=NNC(=O)CC2C)cc1` (configuration not stated) was -1.02% (inactive).

In a further experiment the test system is CASKI. Described as above. The note with it: Gynecologic cancer cell panel viability, ATPlite luminescence, 48 h; series mostly up to 57.5 µM; activity change, negative = cytotoxicity: at the top concentration. The gist of the method:
as §1
With `COc1ccc(C2C(=O)c3ccccc3C2=O)cc1`, the “activity change, negative = cytotoxicity” value was 15.5% (inactive).

As to `Cc1c(N(C)CS(=O)(=O)O)c(=O)n(-c2ccccc2)n1C`, the “activity change, negative = cytotoxicity” value was -1.21% (inactive). Turning to `OC[C@H]1O[C@H](O[C@]2(CCl)O[C@H](CCl)[C@@H](O)[C@@H]2O)[C@H](O)[C@@H](O)[C@H]1Cl`, the Potency result is “inactive”. With `C[C@H](CCC(=O)O)[C@H]1CC[C@H]2[C@@H]3C(=O)C[C@@H]4CC(=O)CC[C@]4(C)[C@H]3CC(=O)[C@]12C`, the “activity change, negative = cytotoxicity” value is -1.08% (inactive). Consider `Cc1cc(O)c(C(C)C)cc1Cl`, for which the “activity change, negative = cytotoxicity” value was -1.58% (inactive). On the same count and under the same terms, to `O=C1c2ccccc2C(=O)C1c1ccccc1` belongs 10.7% (inactive). Regarding `Cc1ncc(CSSCc2cnc(C)c(O)c2CO)c(CO)c1O`, the “activity change, negative = cytotoxicity” value is 10.3% (inactive). Turning to `NC[C@H]1O[C@H](O[C@H]2[C@H](O)[C@@H](O[C@H]3O[C@H](CO)[C@@H](O)[C@H](N)[C@H]3O)[C@H](N)C[C@@H]2N)[C@H](N)[C@@H](O)[C@@H]1O`, the “activity change, negative = cytotoxicity” value was 6.21% [at 25.3 µM] (inactive). For `Cc1ccc(Nc2c(F)cccc2Cl)c(CC(=O)O)c1`, the Potency entry is “inactive”. In the case of `CC(=O)O[C@]1(C(C)=O)CC[C@H]2[C@@H]3C[C@H](C)C4=CC(=O)CC[C@]4(C)[C@H]3CC[C@@]21C`, the Potency entry is “inactive”. With `CC(=O)OCC(=O)[C@@]1(O)[C@H](C)C[C@H]2[C@@H]3CCC4=CC(=O)C=C[C@]4(C)[C@@]3(F)[C@@H](O)C[C@@]21C`, the Potency result is “inactive”. For the compound `CC(=O)N(O)CCCCCNC(=O)CCC(=O)N(O)CCCCCNC(=O)CCC(=O)N(O)CCCCCN`, the “activity change, negative = cytotoxicity” value was -22.7% (inactive). In the case of `CN1[C@@H]2CC[C@H]1CC(OC(=O)c1c[nH]c3ccccc13)C2` (some centres not stated), the Potency entry was “inactive”. Turning to `CC(O)(P(=O)(O)O)P(=O)(O)O`, the “activity change, negative = cytotoxicity” value was -0.706% (inactive). On the same count and under the same terms, to `Cc1c(C(C)C)c(=O)n(-c2ccccc2)n1C` belongs 12.2% (inactive).

Take `CCCCC(=O)O[C@]1(C(=O)CO)CC[C@H]2[C@@H]3CCC4=CC(=O)CC[C@]4(C)[C@H]3[C@@H](O)C[C@@]21C`: the “activity change, negative = cytotoxicity” value is -0.186% (inactive). `O=c1[nH]c(=O)n([C@H]2CCCO2)cc1F`: the Potency entry is “inactive”.

Consider `COC(=O)CCc1ccc(OCC(O)CNC(C)C)cc1` (configuration not stated), for which the Potency result is “inactive”.

`Cc1cc2c(cc1CC(=O)c1sccc1S(=O)(=O)Nc1onc(C)c1Cl)OCO2`: the Potency entry is “inactive”. On the same count and under the same terms, the value for `CC(C)(C)NC(=O)[C@@H]1CN(Cc2cccnc2)CCN1C[C@@H](O)C[C@@H](Cc1ccccc1)C(=O)N[C@H]1c2ccccc2C[C@H]1O` was “inactive”. For `CCCCS(=O)(=O)N[C@@H](Cc1ccc(OCCCCC2CCNCC2)cc1)C(=O)O`, the Potency result was “inactive”. Still for that read-out and setting: to `Cc1onc(-c2c(Cl)cccc2Cl)c1C(=O)N[C@@H]1C(=O)N2[C@@H]1SC(C)(C)[C@@H]2C(=O)O` belongs “inactive”; to `CN1CCN(C(c2ccccc2)c2ccccc2)CC1`, “inactive”. Consider `O=C(O)CNC(=O)c1ccccc1`, for which the “activity change, negative = cytotoxicity” value was 12.8% (inactive). Still for that read-out and setting: the value for `COC(=O)[C@@H]1CC2=CC(=O)CC[C@]2(C)[C@@]23O[C@@H]2C[C@@]2(C)[C@@H](CC[C@@]24CCC(=O)O4)[C@H]13` was 7.18% (inactive); that for `NC(CS)C(=O)O` (configuration not stated) was 0.01% (inactive).

On to `CN(C)CCOc1ccccc1Cc1ccccc1`, for which the “activity change, negative = cytotoxicity” value is -13.4% (inactive). Same read-out and setting: the value for `CCOC(=O)OC(C)OC1=C(C(=O)Nc2ccccn2)N(C)S(=O)(=O)c2ccccc21` (configuration not stated) was -2.8% (inactive); that for `N[C@H](Cc1c[nH]c2ccccc12)C(=O)O` was -2.32% (inactive); that for `C[C@H](O)C(=O)Nc1c(I)c(C(=O)NC(CO)CO)c(I)c(C(=O)NC(CO)CO)c1I` was -6.24% (inactive). Same read-out and setting: to `CC(C)COC(=O)c1ccc(N)cc1` belongs -5.6% (inactive). For `Cc1ccc(C(=O)C(C)CN2CCCCC2)cc1` (configuration not stated), the Potency result is “inactive”.

With `CC1(C)O[C@@H]2[C@@H](CO[C@@]3(COS(N)(=O)=O)OC(C)(C)O[C@@H]23)O1`, the “activity change, negative = cytotoxicity” value is 0.944% (inactive).

Consider `CCN(CCCCOC(=O)c1ccc(OC)c(OC)c1)C(C)Cc1ccc(OC)cc1` (configuration not stated), for which the “activity change, negative = cytotoxicity” value was -20.7% (inactive). For the compound `CN=C(NC#N)Nc1ccc(C2=NNC(=O)CC2C)cc1` (configuration not stated), the “activity change, negative = cytotoxicity” value was 18.3% (inactive). As for `Cc1nc2n(c(=O)c1CCN1CCC(c3noc4cc(F)ccc34)CC1)CCC[C@H]2O`, the Potency result was “inactive”.
